Results published in the supplement of paper PMC10849652.
About 8,800 targets were measured; listed, in parts, are those with a hit and a random draw of the rest. About 0.5% of all pairs of compound and target were hits.

Columns and labels:
Experiment in all cases: log2 fold change, soluble protein after heating vs DMSO (PISA); higher = thermal stabilisation; K562 lysate, 10 uM; active = over 0.2 and 3.5 SD of the protein, either way, in both replicates (recomputed)
[1] = compound: C1=CC=C(C=C1)[C@H](COC2=CC3=C(C=C2)NC(=O)N3)NC(=O)C4=CC=CN(C4=O)CC5=CC(=C(C=C5)F)F
In short: (§1)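 Thermal stability, expressed as log-two fold change relative to solvent controls, is given from duplicates. Crude K562 extract in PBS pH 7.4 with 1 mM MgCl2, at 1 mg/mL protein, was treated with 10 μM compound for 30 min and heated in aliquots for 3 min across 48°C-58°C. After pooling, adjustment to 0.5% NP-40 at 4°C and centrifugation at 21,000xg for 90 min, supernatant protein was measured by TMTpro 16plex LC-MS/MS with channel sums equalised.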

[2] = compound: CC1=C(SC2=C1C(=N[C@H](C3=NN=C(N32)C)CC(=O)N)C4=CC=C(C=C4)Cl)C
In short: as §1

[3] = compound: CC1=C2C(=CC=C1)N=C(N(C2=O)C3=CC=CC=C3C)CN4C=NC5=C(N=CN=C54)N
In short: as §1

[4] = compound: Cc1sc2c(c1C)C(c1ccc(Cl)cc1)=N[C@@H](CC(=O)OC(C)(C)C)c1nnc(C)n1-2
In short: as §1

[5] = compound: c1ccc([C@@H]2C[C@H]2NC2CCNCC2)cc1
In short: as §1

Measured: log2 fold change

TARBP2 (UniProt Q15633)
UniProt Q15633, sequence (Q15633 whole entry, looked up): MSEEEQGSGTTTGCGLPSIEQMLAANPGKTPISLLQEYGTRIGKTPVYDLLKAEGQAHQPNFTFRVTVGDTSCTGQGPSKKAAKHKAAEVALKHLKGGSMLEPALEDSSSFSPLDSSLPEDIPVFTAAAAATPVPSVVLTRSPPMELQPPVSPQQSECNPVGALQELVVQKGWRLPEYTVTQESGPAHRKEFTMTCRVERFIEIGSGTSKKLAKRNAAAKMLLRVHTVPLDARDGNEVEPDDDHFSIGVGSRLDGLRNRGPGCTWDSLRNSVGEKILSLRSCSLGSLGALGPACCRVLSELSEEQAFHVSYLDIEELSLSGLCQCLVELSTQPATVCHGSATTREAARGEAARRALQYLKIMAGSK
inactive: [1] 0.001 | [2] -0.003 | [3] -0.003 | [4] -0.019 | [5] 0.051

SYPL1 (UniProt Q16563)
UniProt Q16563, sequence (Q16563 whole entry, looked up): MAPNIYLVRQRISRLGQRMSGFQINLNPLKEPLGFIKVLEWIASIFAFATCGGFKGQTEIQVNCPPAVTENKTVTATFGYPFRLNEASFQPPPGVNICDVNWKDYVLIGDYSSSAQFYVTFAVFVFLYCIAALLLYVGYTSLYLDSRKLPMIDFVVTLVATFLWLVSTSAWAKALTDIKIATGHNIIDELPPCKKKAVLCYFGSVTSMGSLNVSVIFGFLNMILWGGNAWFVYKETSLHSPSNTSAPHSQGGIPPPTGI
inactive: [1] -0.075 | [2] 0.003 | [3] -0.01 | [4] -0.041 | [5] -0.123

SLC27A2 (UniProt O14975)
UniProt O14975, sequence (O14975 whole entry, looked up): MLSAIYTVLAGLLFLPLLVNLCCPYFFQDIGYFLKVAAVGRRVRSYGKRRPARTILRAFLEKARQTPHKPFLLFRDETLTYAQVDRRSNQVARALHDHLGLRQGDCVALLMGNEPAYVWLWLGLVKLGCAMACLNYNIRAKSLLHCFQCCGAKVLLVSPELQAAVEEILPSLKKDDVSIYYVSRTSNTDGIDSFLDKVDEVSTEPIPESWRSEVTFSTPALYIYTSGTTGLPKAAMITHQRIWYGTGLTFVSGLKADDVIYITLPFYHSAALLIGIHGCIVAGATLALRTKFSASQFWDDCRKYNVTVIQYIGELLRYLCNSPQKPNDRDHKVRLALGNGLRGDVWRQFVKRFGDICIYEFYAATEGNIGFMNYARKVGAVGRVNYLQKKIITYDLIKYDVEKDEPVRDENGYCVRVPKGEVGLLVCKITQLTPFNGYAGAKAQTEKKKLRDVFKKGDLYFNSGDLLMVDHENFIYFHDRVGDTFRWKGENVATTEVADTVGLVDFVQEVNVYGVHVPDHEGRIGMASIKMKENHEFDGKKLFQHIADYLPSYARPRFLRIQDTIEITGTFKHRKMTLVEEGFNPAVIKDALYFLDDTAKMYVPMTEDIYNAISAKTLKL
inactive: [1] 0.198 | [2] -0.064 | [3] -0.043 | [4] -0.063 | [5] -0.05

SMTN isoform 6 (UniProt P53814)
inactive: [1] 0.053 | [2] -0.011 | [3] -0.01 | [4] 0.01 | [5] 0.081

SLC29A2 (UniProt Q14542)
inactive: [1] 0.106 | [2] 0.001 | [3] 0.044 | [4] -0.116 | [5] -0.233

SNW1 (UniProt Q13573)
inactive: [1] 0.018 | [2] -0.002 | [3] -0.009 | [4] 0.022 | [5] 0.048

SNAP23 (UniProt O00161)
inactive: [1] 0.059 | [2] -0.038 | [3] -0.005 | [4] 0.007 | [5] 0.066

SPATS2 (UniProt Q86XZ4)
inactive: [1] 0.042 | [2] -0.035 | [3] 0.061 | [4] -0.014 | [5] -0.07

SMG6 (UniProt Q86US8)
inactive: [1] 0.097 | [2] -0.041 | [3] -0.043 | [4] 0.076 | [5] 0.073

SMG5 (UniProt Q9UPR3)
UniProt Q9UPR3, sequence (Q9UPR3 whole entry, looked up): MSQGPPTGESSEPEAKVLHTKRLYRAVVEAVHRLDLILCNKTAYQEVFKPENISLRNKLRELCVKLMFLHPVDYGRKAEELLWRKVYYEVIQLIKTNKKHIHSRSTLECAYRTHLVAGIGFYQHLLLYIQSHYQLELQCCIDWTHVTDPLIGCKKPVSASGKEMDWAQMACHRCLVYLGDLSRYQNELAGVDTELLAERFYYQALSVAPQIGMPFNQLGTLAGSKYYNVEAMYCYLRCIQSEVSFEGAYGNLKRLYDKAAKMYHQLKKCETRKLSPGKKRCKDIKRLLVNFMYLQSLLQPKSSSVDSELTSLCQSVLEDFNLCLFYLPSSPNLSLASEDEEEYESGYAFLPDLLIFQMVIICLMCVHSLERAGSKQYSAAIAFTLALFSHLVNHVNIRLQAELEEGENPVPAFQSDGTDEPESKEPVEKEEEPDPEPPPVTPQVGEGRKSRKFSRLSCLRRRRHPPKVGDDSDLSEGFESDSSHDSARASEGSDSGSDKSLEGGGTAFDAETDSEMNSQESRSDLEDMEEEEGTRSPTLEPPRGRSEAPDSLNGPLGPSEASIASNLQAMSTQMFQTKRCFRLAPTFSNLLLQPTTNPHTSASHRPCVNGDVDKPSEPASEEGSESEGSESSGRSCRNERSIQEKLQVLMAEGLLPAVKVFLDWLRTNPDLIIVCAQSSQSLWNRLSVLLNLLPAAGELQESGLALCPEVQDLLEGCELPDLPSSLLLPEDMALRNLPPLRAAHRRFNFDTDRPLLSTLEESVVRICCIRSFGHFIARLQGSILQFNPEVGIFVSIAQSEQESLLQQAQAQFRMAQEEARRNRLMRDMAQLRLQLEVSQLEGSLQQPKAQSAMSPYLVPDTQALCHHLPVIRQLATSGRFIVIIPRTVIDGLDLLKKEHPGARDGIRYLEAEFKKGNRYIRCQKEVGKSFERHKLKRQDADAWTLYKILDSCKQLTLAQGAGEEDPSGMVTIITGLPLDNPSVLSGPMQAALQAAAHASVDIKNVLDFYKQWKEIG
inactive: [1] -0.078 | [2] 0.041 | [3] 0.026 | [4] -0.047 | [5] -0.024

SKA3 (UniProt Q8IX90)
inactive: [1] -0.008 | [2] -0.002 | [3] -0.009 | [4] -0.016 | [5] -0.02

SLC25A44 (UniProt Q96H78)
UniProt Q96H78, sequence (Q96H78 whole entry, looked up): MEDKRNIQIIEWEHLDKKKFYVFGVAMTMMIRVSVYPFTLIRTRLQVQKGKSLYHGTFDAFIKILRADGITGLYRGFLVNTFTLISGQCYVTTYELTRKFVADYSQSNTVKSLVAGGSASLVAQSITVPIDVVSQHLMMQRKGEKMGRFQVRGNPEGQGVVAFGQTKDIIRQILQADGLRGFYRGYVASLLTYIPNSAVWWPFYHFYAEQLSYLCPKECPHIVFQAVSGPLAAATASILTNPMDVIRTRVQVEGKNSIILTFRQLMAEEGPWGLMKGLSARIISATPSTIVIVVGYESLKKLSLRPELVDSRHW
inactive: [1] 0.042 | [2] -0.044 | [3] -0.014 | [4] -0.004 | [5] -0.17

SH3BGRL2 (UniProt Q9UJC5)
UniProt Q9UJC5, sequence (Q9UJC5 whole entry, looked up): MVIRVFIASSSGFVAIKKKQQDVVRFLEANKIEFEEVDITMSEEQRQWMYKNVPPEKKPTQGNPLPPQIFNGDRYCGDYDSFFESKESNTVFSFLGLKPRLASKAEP
inactive: [1] 0.048 | [2] 0.085 | [3] -0.027 | [4] -0.001 | [5] 0.083

SLC30A9 (UniProt Q6PML9)
inactive: [1] -0.013 | [2] -0.045 | [3] 0.003 | [4] -0.013 | [5] -0.105

SRRT (UniProt Q9BXP5)
UniProt Q9BXP5, sequence (Q9BXP5 whole entry, looked up): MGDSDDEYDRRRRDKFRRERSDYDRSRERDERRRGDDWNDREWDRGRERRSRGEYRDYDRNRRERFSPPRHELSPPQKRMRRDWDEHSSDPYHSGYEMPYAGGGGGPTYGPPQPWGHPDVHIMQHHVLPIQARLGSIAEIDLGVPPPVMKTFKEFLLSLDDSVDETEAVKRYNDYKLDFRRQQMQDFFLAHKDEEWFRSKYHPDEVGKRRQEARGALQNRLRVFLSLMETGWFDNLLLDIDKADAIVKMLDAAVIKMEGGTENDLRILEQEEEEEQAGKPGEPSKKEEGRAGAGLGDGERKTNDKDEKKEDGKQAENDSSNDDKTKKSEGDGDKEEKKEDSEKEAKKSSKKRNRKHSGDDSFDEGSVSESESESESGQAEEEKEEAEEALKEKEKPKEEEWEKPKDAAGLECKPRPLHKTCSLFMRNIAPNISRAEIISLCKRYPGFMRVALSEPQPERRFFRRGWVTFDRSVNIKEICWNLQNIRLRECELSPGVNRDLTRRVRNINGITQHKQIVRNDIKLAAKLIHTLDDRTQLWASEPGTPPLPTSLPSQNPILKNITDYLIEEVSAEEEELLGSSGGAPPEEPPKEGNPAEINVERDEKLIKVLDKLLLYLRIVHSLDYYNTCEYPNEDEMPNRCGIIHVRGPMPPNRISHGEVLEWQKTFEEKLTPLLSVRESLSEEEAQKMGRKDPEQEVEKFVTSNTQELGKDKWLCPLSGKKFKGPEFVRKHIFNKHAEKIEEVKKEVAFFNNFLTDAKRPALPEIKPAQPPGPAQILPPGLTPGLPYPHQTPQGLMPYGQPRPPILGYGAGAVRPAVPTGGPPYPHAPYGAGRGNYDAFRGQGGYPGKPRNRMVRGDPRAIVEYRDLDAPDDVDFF
inactive: [1] -0.003 | [2] 0.02 | [3] -0.002 | [4] 0.021 | [5] 0.068

SYF2 (UniProt O95926)
UniProt O95926, sequence (O95926 whole entry, looked up): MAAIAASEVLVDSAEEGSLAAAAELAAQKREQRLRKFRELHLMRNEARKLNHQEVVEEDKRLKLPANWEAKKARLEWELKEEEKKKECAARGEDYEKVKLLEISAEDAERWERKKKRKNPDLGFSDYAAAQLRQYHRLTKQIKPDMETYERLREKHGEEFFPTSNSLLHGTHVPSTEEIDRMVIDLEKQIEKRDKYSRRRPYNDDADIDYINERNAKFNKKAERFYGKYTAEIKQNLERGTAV
inactive: [1] 0.021 | [2] -0.102 | [3] 0.001 | [4] 0.015 | [5] -0.024

SPIRE1 (UniProt Q08AE8)
inactive: [1] -0.008 | [2] 0.031 | [3] -0.006 | [4] -0.053 | [5] -0.212

SFR1 isoform 2 (UniProt Q86XK3)
UniProt Q86XK3, sequence (Q86XK3 whole entry, looked up): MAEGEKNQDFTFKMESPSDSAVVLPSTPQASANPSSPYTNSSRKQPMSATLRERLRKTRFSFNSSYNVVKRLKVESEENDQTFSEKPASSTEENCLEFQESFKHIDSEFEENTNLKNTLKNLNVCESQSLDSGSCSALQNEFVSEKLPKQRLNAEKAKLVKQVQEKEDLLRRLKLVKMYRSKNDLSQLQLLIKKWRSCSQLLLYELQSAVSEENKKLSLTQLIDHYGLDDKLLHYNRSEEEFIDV
inactive: [1] -0.035 | [2] -0.005 | [3] -0.01 | [4] 0 | [5] 0.072

SYK (UniProt P43405)
inactive: [1] -0.016 | [2] 0.06 | [3] 0.135 | [4] 0.008 | [5] -0.052

SULT1A1 (UniProt P50225)
UniProt P50225, sequence (P50225 whole entry, looked up): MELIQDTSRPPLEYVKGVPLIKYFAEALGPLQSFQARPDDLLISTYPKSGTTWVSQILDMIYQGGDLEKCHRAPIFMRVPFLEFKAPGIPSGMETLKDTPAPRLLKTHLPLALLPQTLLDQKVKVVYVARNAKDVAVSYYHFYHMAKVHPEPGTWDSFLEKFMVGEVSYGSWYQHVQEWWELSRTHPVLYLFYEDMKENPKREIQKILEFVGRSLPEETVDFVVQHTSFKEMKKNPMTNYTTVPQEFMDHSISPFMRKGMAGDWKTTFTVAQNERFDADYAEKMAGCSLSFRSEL
inactive: [1] -0.022 | [2] -0.02 | [3] 0 | [4] 0.051 | [5] 0.088

SKA1 (UniProt Q96BD8)
UniProt Q96BD8, sequence (Q96BD8 whole entry, looked up): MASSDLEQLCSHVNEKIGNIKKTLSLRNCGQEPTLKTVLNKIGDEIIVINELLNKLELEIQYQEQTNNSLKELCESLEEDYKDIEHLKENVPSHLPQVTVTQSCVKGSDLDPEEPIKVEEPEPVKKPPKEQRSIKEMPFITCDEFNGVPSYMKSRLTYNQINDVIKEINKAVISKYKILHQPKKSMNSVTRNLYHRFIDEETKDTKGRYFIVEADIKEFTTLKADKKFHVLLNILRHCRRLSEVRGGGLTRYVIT
inactive: [1] -0.03 | [2] 0.005 | [3] 0.025 | [4] -0.018 | [5] 0.018

TAF6L (UniProt Q9Y6J9)
inactive: [1] 0.011 | [2] -0.027 | [3] -0.094 | [4] -0.02 | [5] 0.061

SLC12A6 (UniProt Q9UHW9)
inactive: [1] 0.006 | [2] 0.017 | [3] 0.017 | [4] 0.036 | [5] 0.008

SLC25A38 (UniProt Q96DW6)
UniProt Q96DW6, sequence (Q96DW6 whole entry, looked up): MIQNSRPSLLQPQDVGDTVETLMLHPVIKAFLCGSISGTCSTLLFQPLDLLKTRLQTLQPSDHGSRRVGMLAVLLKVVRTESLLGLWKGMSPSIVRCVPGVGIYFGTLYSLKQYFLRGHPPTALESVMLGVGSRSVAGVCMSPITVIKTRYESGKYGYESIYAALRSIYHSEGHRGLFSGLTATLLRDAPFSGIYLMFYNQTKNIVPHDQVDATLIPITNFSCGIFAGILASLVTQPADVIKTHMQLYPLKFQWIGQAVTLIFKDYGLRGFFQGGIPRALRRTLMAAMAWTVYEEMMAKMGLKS
inactive: [1] 0.099 | [2] 0 | [3] 0.013 | [4] -0.323 | [5] -0.047
